Screens (PubChem BioAssay)
Mtb UGM inh = blocks M. tuberculosis UGM enzyme. P9WIQ1. purified UGM, fluorescence polarization probe displacement. inhibition, % at 10 µM. 320,000 compounds, 0.06% hits; in the data active = inhibition above about 10%, passing the limit was not always enough
PriA SSB inh = K. pneumoniae PriA-SSBct interaction inhibition | AlphaScreen SSBct-PriA binding, biotinylated peptide | inhibition, % at 33 µM | 430,000 compounds, 0.6% hits | AID 1272365; in the data active = inhibition mostly above about 37%, no sharp cut-off; inactive = mostly below about 20%;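 note: plate controls were negative control peptide for no effect and reference peptide for full effect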
RecA intein inh = inhibitors of M. tuberculosis RecA intein splicing; 290,000 compounds, 0.75% hits; AID 2221; inhibition, % (no concentration beside the values); P9WHJ3; cell-free RecA intein splicing, fluorescence; in the data active = inhibition above about 30%;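 note: 0% = vehicle wells and 100% = reference inhibitor control wells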
Rv3671c inh = inhibitors of M. tuberculosis serine protease Rv3671c | P9WHR9 | inhibition, % at 5.96 µM | 320,000 compounds, 0.048% hits | AID 2606; in the data active = inhibition above about 38%;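 note: extracellular domain of Rv3671c used as enzyme; 0% = enzyme with DMSO and 100% = no enzyme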
Target sequence (P9WHR9 whole entry, looked up, the tested form may be a part): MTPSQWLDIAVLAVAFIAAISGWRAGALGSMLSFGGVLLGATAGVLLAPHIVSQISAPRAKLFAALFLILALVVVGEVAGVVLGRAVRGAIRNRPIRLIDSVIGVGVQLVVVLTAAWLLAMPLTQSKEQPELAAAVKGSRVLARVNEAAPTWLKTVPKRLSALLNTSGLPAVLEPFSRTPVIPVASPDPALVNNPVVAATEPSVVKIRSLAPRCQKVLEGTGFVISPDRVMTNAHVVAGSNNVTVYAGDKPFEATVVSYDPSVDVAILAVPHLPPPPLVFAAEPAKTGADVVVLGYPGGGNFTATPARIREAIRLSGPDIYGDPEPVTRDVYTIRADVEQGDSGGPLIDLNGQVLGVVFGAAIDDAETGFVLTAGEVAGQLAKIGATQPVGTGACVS
Mtb bLac sens = beta-lactam sensitization of Mtb H37Rv | M. tuberculosis H37Rv growth with meropenem, percent inhibition | inhibition, % at 25 µM | AID 434955 | 330,000 compounds, 0.27% hits; call rule not given here;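 note: growth measured after seven days incubation then overnight dye step; 0% = bacteria only wells and 100% = bacteria with antibiotic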
* hit, by the source's call; i = inactive; · = no result shown. Compounds with a hit are over-represented: about 1.1% of the library has one in this group of screens.

SMILES | Mtb UGM inh | PriA SSB inh | RecA intein inh | Rv3671c inh | Mtb bLac sens
CCOC(=O)C1Nc2c(F)cc(C)cc2C2c3ccccc3CC12 (stereo unspecified) | 0 | -8 | 45* | -9 | 87
COc1cc(CNc2ccc3[nH]c(=O)[nH]c3c2)ccc1OCc1ccccc1 | 1 | 41* | -3 | 4 | 4
Nc1ccc(S(=O)(=O)NC2=NCCCCC2)cc1N | 0 | 5 | -4 | 6 | -7
Cc1nn(-c2ccccc2)c(N=Cc2ccc(O)cc2)c1-c1ccccc1 | · | -7 | · | · | ·
C[C@](O)(CNS(=O)(=O)c1cc2c3c(c1)CCN3C(=O)CC2)C1CC1 | · | -7 | · | · | ·
Cc1[nH]n(C(N)=S)c(=O)c1C(c1ccccc1)C(C#N)C#N (stereo unspecified) | 0 | -4 | 43* | -4 | -7
CCN1CCCc2cc(CCNC(=O)c3ccc(OC)c(OC)c3)ccc21 | · | 64* | · | · | ·
COc1cc(/C=C2\CC/C(=C\c3cc(OC)c(O)c(OC)c3)C2=O)cc(OC)c1O | 17* | 11 | · | -29 | 13
Cc1cc(N(C)C)ccc1N=Nc1ccc(N)cc1 | -2 | 93* | -2 | -8 | 23
O=C(C1=C[C@H](c2ccc3c(c2)OCO3)C[C@H](OCc2ccc(CO)cc2)O1)N1CCCCCCC1 | 4 | 41* | 5 | -2 | 2
Cn1nc(CNC(=O)C2CC=CCC2)c2c1CCCC2 (stereo unspecified) | · | -13 | · | · | ·
N#Cc1nc(COc2ccccc2)oc1N1CCCCC1 | -2 | 37 | 1 | 7 | -4
Cc1cccc(C)c1NC(=S)N=Nc1c(O)n(C)c2ccc(S(=O)(=O)N3CCOCC3)cc12 | 0 | -5 | 46* | 2 | 9
CCc1cccc(NC(=S)Nc2cccc3ccccc23)c1 | 2 | 38* | 7 | 6 | -5
Cc1ccc2nc(NNC(=O)c3ccc(S(=O)(=O)N4CCc5ccccc5C4)cc3)sc2c1 | 0 | 95* | -2 | 6 | -6
Nc1ccc2nn(-c3ccccc3)nc2c1 | · | -3 | · | · | ·
COc1cccc(NC(=O)NCC(c2ccsc2)N2CCCCCC2)c1 (stereo unspecified) | · | -10 | · | · | ·
O=C(NCC1CCN(C(=O)c2cccnc2)CC1)c1cc(-c2ccccc2)on1 | · | -12 | · | · | ·
Cc1ccc(O)c2ncccc12 | · | 36 | · | · | ·
O=C(O)C1CC1(c1ccccc1)c1ccccc1 (stereo unspecified) | 1 | -7 | -4 | 1 | 5
O=C(NN=Cc1ccc(F)cc1)c1ccccc1NS(=O)(=O)c1cccs1 | 0 | 3 | · | -2 | -1
CCCCCn1c(N)c(C(=O)NCCN2CCOCC2)c2nc3ccccc3nc21 | 0 | 24 | -122 | 4 | 78
O=C(/C=C/c1ccc(-c2cccc([N+](=O)[O-])c2)o1)N1CCOCC1 | 2 | -9 | 2 | -20 | 3
O=C(c1cccc(OCc2ccccc2)c1)N1CCC(S(=O)(=O)Cc2ccco2)CC1 | · | -7 | · | · | ·
COc1ccc2cc(Br)ccc2c1CC(=O)Nc1cc(C)ccn1 | · | -13 | · | · | ·
SMILES | Mtb UGM inh | PriA SSB inh | RecA intein inh | Rv3671c inh | Mtb bLac sens
CCOc1ccc(N2CC(CNC(=O)NC(c3ccccc3)c3ccccc3)CC2=O)cc1 (stereo unspecified) | · | -8 | · | · | ·
Cn1nnn(-c2ccc(NC(=O)c3ccccc3C(F)(F)F)cc2)c1=O | · | -9 | · | · | ·
O=C(O)c1cccc(NN=Cc2cccnc2)c1 | · | -17 | · | · | ·
CCOc1ccc2[nH]cc(S(=O)(=O)c3ccc(F)cc3)c(=O)c2c1 | 2 | -8 | -1 | 2 | -5
CCCN1CCCc2ccccc21 | -1 | 39* | -1 | 14 | 5
Cc1cc(OC(=O)c2ccccc2[N+](=O)[O-])c([N+](=O)[O-])c(=O)[nH]1 | 0 | 99* | 2 | 5 | 1
COc1cccc(N2C[C@@H](C(=O)Nc3c(C(=O)Nc4ccc5c(c4)OCCO5)oc4ccccc34)CC2=O)c1 | · | 69* | · | · | ·
CSc1ccc(CNC(=O)CSc2nccn2-c2cccc(C(=O)NCc3ccco3)c2)cc1 | · | 46* | · | · | ·
O=C(COC(=O)c1ccc([N+](=O)[O-])o1)NC1CCCC1 | 21* | 1 | · | -11 | 85
CC(C)C(=O)Nc1ccc(SCC(=O)Nc2ccc(F)c(F)c2)nn1 | · | -7 | · | · | ·
O=C1Nc2ccc(S(=O)(=O)NCCCCCCNS(=O)(=O)c3ccc4c5c(cccc35)C(=O)N4)c3cccc1c23 | · | -10 | · | · | ·
CCCN1CCCc2cc(CCNC(=O)c3ccc(F)c(F)c3)ccc21 | · | 45 | · | · | ·
COc1ccc(NC(=O)CSc2nccn2-c2cccc(C(=O)NCc3ccco3)c2)c(OC)c1 | · | 16 | · | · | ·
Nc1c(C(=O)NCCCc2ccccc2)c2nc3ccccc3nc2n1Cc1cccs1 | 1 | 5 | 32* | -19 | -10
Fc1cccc(/C=N/Nc2nncc3ccccc23)c1 | 0 | · | -1 | -18 | 2
COC(=O)c1ccc(NC(=O)CN2CC(=O)Oc3ccccc32)cc1 | · | 45* | · | · | ·
Oc1c(Cl)cc(CN2CCOCC2)c2cccnc12 | 2 | 115* | · | 7 | 100
O=C(NCc1nnc(SCC(=O)N2CCOCC2)o1)c1ccccc1 | · | 56* | · | · | ·
COc1ccc(Nc2ccc(S(=O)(=O)N3CCCCC3)cc2[N+](=O)[O-])cc1OC | -1 | 70* | 12 | 6 | -2
COc1cc(CNc2ccc3[nH]c(=O)[nH]c3c2)ccc1OCc1ccc(F)cc1 | 0 | 19 | 0 | 4 | -2
COCCNC(=S)NNC(=O)c1ccccn1 | · | 156* | · | · | ·
COc1ccc(CN=Cc2c(O)[nH]c3ccccc23)cc1 | 0 | 1 | 0 | 0 | -3
COc1ccc(NC(=O)c2scc(-c3ccc(F)cc3)c2-n2cccc2)cc1 | · | 0 | · | · | ·
O=C1c2cccc3cccc(c23)C(=O)N1CCN1CCN(CC(O)COc2ccccc2)CC1 (stereo unspecified) | 0 | 0 | -1 | -6 | 62
Cc1ccc(Cl)c2c(N=Nc3ccccc3)c(O)[nH]c12 | 11* | -13 | -3 | · | 1
SMILES | Mtb UGM inh | PriA SSB inh | RecA intein inh | Rv3671c inh | Mtb bLac sens
COc1cccc(NC(=O)Cc2csc(SCc3ccc(Cl)cc3)n2)c1 | · | -22 | · | · | ·
COc1ccc(-c2ccc(=O)n(CCCNS(=O)(=O)c3cccnc3)n2)cc1 | · | -5 | · | · | ·
CCOC(=O)c1nnc(-c2ccccc2)nc1Oc1ccccc1Cl | 1 | -7 | 45* | 5 | 27
CC1=NCCc2c1[nH]c1cc(O)ccc21 | 31* | 4 | · | 6 | 0
COCCCNC(=O)CSc1nc2cc(S(=O)(=O)N3CCCCC3)ccc2o1 | 1 | 46* | -3 | 5 | -5
O=C(CN1CCN(S(=O)(=O)c2cccs2)CC1)c1ccco1 | · | -11 | · | · | ·
NC(=S)NN=Cc1nccc2ccccc12 | · | 78* | · | · | ·
CC(c1ccc(O)cc1)(c1ccc(O)cc1)c1ccc(CCBr)cc1 | 0 | -4 | 31* | -6 | 3
CCc1ccc(Nc2n[n+](-c3ccccc3)c(-c3ccc(OC)c(Br)c3)s2)cc1 | 1 | 56* | 5 | -19 | 75
Cc1ccccc1CN1CC(=O)N(Cc2ccccc2F)c2ccccc2S1(=O)=O | · | -6 | · | · | ·
